DT40 TDP1 CPT = growth inhibition of DT40 Tdp1-/-;hTDP1 cells with camptothecin (screen for TDP1 inhibitors); chicken DT40 Tdp1-/-;hTDP1 cells + 20 nM CPT, ATP luminescence, 48 h; Potency, µM (doses to about 46.2 µM), inactives show at the top dose activity change, negative = growth inhibition, most hits filed as inhibitors; 12% of 420,000 active; also: potency is read from the fitted curve at half-maximal effect; % is scaled to controls: 0 for no effect and ±100 for the full control effect; nearly all actives have a fitted effect of over 55% in size
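Chicken DT40 Tdp1-/- cells stably complemented with human TDP1 were seeded at 400 cells/well in medium containing 20 nM camptothecin, exposed to pin-transferred compounds, and grown at 37 °C for at least 48 hr. Viability was read as ATP luminescence.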
Chronic BCR inh = inhibitors of chronic active B-cell receptor signaling. 0.05% of 340,000 active. ABC-DLBCL IkBa-CBG/CBR reporter, luminescence ratio, 4 h. AID 493014. Potency, µM (highest dose often 46.1 µM), without a hit: at the highest dose activity change, negative = inhibition, hits mostly inhibitors; active = well fitted inhibition curve with a large enough effect in the signal ratio, with a control signal flat, not every such curve was filed as active; inconclusive = small, poorly fitted or top-dose-only effect, or effect the other way, or a change in a side signal; the % refers to the signal ratio;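 also: potency is read from the fitted curve at half-maximal effect; plate controls were basal doxycycline-induced cells for no effect and cells given 10 µM MG132 for full effect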
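TMD8 ABC-DLBCL cells carrying doxycycline-inducible green luciferase fused to IkappaBalpha plus unfused red luciferase were exposed to compounds (up to 46 uM) for 4 hrs at 37C. Activity came from the overlap-corrected green/red luminescence ratio.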
TDP1 cell noCPT = qHTS for Inhibitors of human tyrosyl-DNA phosphodiesterase 1 (TDP1): qHTS in cells in absence of CPT; DT40 Tdp1-/- hTDP1 cells, no CPT, ATP luminescence, 48 h; 15% of 420,000 active; Potency, µM (series often up to 46.2 µM), inactives show at the highest dose activity change, negative = growth inhibition, actives largely listed as inhibitors; also: potency is read from the fitted curve at half-maximal effect; % is scaled to controls: 0 for no effect and ±100 for the full control effect; nearly all actives have a fitted effect of over 55% in size
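Stably hTDP1-transfected Tdp1-null chicken DT40 cells were treated with library compounds minus camptothecin and grown for at least 48 hr at 37 °C, after which cellular ATP was quantified by luminescence.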
IL-1B inflam inh = blocks inflammasome-driven IL-1 beta release; activity change, % at 57.5 µM; THP-1 LPS/ATP IL-1B secretion, AlphaLISA, 16 h; active compounds read low; 4.7% of 360,000 active; in the data active = activity change below about -50%; inconclusive = mostly about -30% to -49%; also: % is scaled to controls: 0 for no effect and ±100 for the full control effect
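Secreted IL-1B measured by AlphaLISA bead assay after 16 h compound exposure of THP-1 cells; compounds (final up to 57.5 uM) added 1 h before LPS (250 ng/mL) and ATP (1.25 mM) stimulation; lower signal means less secretion.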
SW480 rereplic = induces DNA re-replication in SW480 colon adenocarcinoma cells. 1.8% of 340,000 active. Potency, µM (top dose mostly 46.1 µM), for inactives: at the top dose re-replication activation, most hits filed as activators. AID 624297. SW480 DNA re-replication, Hoechst DNA content imaging, 48 h; also: potency is read from the fitted curve at half-maximal effect; % of control where 0% means no effect; nearly all actives have a fitted effect of over 55% in size
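Quantitative HTS format with DMSO vehicle controls; 48 hr drug incubation at 37 C, then 40 min Hoechst staining and scanning imager measurement at 405 nm excitation.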
MCF10A rereplic = inducers of DNA re-replication in MCF 10A breast cells; MCF 10A DNA re-replication, Hoechst nuclear intensity, 48 h; Potency, µM (doses to about 46.1 µM), inactives show at the top dose activity, positive = re-replication, hits mostly activators; 2.9% of 350,000 active; AID 624296; also: potency is read from the fitted curve at half-maximal effect; % of control where 0% means no effect; nearly all actives have a fitted effect of over 50% in size
* = called active by the depositor; i = inactive; u = inconclusive; x = no result shown; [ ] = another dose, or the depositor's remark. Sampled rows, rich in hits. Any-hit rate of the full collection: about 19%. Unless noted, calls follow the shape of the dose curve; as a rule, active = well fitted curve in the direction sought with a large enough effect; inconclusive = small, poorly fitted or top-dose-only effect, or another doubt; inactive = no such curve, though single readings can be large; an effect the other way counts as inactive or inconclusive.

SMILES	DT40 TDP1 CPT	Chronic BCR inh	TDP1 cell noCPT	IL-1B inflam inh	SW480 rereplic	MCF10A rereplic
COc1ccc(C(=O)O/N=C(\N)c2ccc(OC)c(OC)c2)c(OC)c1	u	u	u	-54*	1%	19%
CCN(CC)S(=O)(=O)c1cc(NC(=O)Cc2ccc(S(=O)(=O)N3CCOCC3)s2)ccc1Cl	21µM*	x	13µM*	0	-9%	u
O=C(COc1ccc2ccccc2c1)NNC(=O)c1cnccn1	23µM*	-1%	23µM*	11	-4%	u
O=C1C[C@@H]2c3c(cccc3CN1Cc1ccc(Br)cc1)C[C@@H](O)[C@H]2O	-2%	x	-22%	-3	3%	3%
O=Cc1cc2ccccc2nc1SCCCF	u	u	4.6µM*	48	-12%	0%
CCCn1nc(NC(=O)c2ccccn2)c2cc3cc(C)ccc3nc21	u	u	u	-63*	7.3µM*	u
Cn1ncc2c(Nc3ccc4ccccc4c3)ncnc21	u	u	u	-17	16µM*	u
O=C1NC(=S)NC(=O)C1Nc1ccc(Cl)cc1	u	x	7.3µM*	-24	35%	u
COc1cccc(CNc2nc3cc(-c4ccc(C(=O)N5CCN(C)CC5)cc4)sc3c(=O)n2C)c1	21µM*	x	u	-20	x	x
COc1ccc(NC(=O)CCn2cccn2)cc1OC	2%	-4%	20%	x	x	x
CN(C)c1cc(NC(=O)CNC(C)(C)CC(C)(C)C)c2ccccc2n1	u	6%	16µM*	-13	u	u
CC(=O)N1c2ccccc2C(=O)C1N1CCN(c2ccc(F)cc2)CC1 (configuration not stated)	u	x	15µM*	x	x	x
CCOc1ccccc1CNc1ncnc2onc(-c3ccc(F)cc3)c12	16µM*	x	23µM*	x	x	x
COc1cc(CN2CCc3ccccc3C2)cc([N+](=O)[O-])c1O	6%	u	2%	11	-5%	-2%
O=C1c2cccc(OCC(=O)N3CCCc4ccccc43)c2CCN1Cc1cccnc1	23µM*	u	9.2µM*	-7	1%	1%
COc1cccc(CNC(=O)C2CCN(S(=O)(=O)c3ccc(Br)s3)CC2)c1	9%	10%	-22%	2	-1%	8%
COc1ccc(NC(=O)C(NS(=O)(=O)c2cccc3nsnc23)C(C)C)cc1OC (configuration not stated)	-7%	x	-3%	x	x	x
C[C@H]1CN([C@@H](C)CO)C(=O)CCCn2nncc2CO[C@H]1CN(C)C(=O)Cc1ccccc1	4%	x	0%	-11	x	x
O=C1C(Cc2ccccc2)NC(=S)N1Cc1ccccc1 (configuration not stated)	7%	2%	-3%	-1	-7%	7%
O=C(NCCCN1CCN(Cc2ccccc2)CC1)C1CCN(S(=O)(=O)N2CCC3(CC2)OCCO3)CC1	-12%	-4%	-11%	1	-18%	4%
CCN1C(=O)[C@H]2[C@@H](c3ccc(OC)cc3)N[C@]3(CCCN(Cc4ccc(C)cc4)C3=O)[C@H]2C1=O	-11%	x	u	-3	x	x
COc1ccc(Nc2c(-c3ccco3)nc3ccc(C)cn23)cc1	-21%	0%	-15%	7	2%	-2%
c1ccc(N=c2nc(-c3ccccc3)n(-c3ccccc3)s2)cc1	6.3µM*	x	5.6µM*	x	x	x
O=C(CCn1ccc2cc(S(=O)(=O)N3CCCC3)ccc21)NCc1ccccc1	-29%	2%	-7%	30	-1%	-1%
COc1ccc(C(=O)N2CCC3(CC2)CN(c2ccncc2)C3)cc1	-17%	x	u	x	x	x
SMILES	DT40 TDP1 CPT	Chronic BCR inh	TDP1 cell noCPT	IL-1B inflam inh	SW480 rereplic	MCF10A rereplic
O=C(NC(O)C(=O)c1ccc(F)cc1)c1ccc(F)cc1 (configuration not stated)	u	2%	u	7	7%	-1%
COCCCNc1nc2c(-c3ccccc3)nnn2c2ccccc12	-22%	x	u	x	x	x
Cc1ccc(N(Cc2ccc(C(=O)NCC3CCCO3)cc2)S(C)(=O)=O)cc1C (configuration not stated)	9%	5%	-8%	0	6%	u
Cc1ccc(-c2nnc(-c3cccc(NC(=O)c4cccs4)c3)o2)cc1	u	7%	23µM*	-3	0%	10%
CCc1nnc(NC(=O)CSc2nc3c(cc2C#N)CCCC3)s1	-27%	3%	-2%	-11	-4%	18%
O=C(CCN=C1NS(=O)(=O)c2ccccc21)OCc1nnc(-c2ccccc2)o1	15%	u	0%	9	-2%	-2%
OC(CNCc1ccccc1F)(c1ccc(F)cc1)c1ccc(F)cc1	-20%	-1%	u	-80*	0%	-5%
CC(=O)c1ccc(NC(=O)CSc2ccc(-c3sc(C)nc3C)nn2)cc1	13µM*	-13%	u	-4	-29%	17%
Nc1cc2c(cc1N)-c1ccccc1C2	u	x	16µM*	-52*	u	u
CCC(=O)N[C@H]1C=C[C@H](CC(=O)OC)O[C@@H]1CO	2%	x	1%	17	x	x
COc1cccc(-c2nn(C)c3sc(C(=O)N4CCOCC4)cc23)c1	-26%	u	u	-5	1%	13%
O=C(/C=C/c1ccc(Cl)cc1Cl)Nc1cccc(S(=O)(=O)NC2=NCCC2)c1	16µM*	u	u	u	-48%	-24%
Cc1ccc(CNC(=O)c2sc3nc[nH]c(=O)c3c2C)cc1	-11%	x	-20%	x	x	x
CCOc1ccc(Nc2oc(-c3ccccc3Cl)nc2C#N)cc1	-29%	u	u	0	u	28%
CN(C)C(CNC(=O)c1cc(S(=O)(=O)N2CCOCC2)ccc1F)c1cccs1 (configuration not stated)	-28%	0%	-15%	16	1%	9%
C#CCOCCOCCOCCNc1nc(N2CCN(C(=O)CCCCCCCCCCNC(=O)[C@@H](CCSC)n3cc(CCO)nn3)CC2)nc(N2CCN(C(=O)CCCCCCCCCCNC(=O)[C@H]([C@@H](C)CC)n3cc(CCCCN=C(N)N)nn3)CC2)n1	u	u	u	-104*	-7%	-10%
